hgDAF-12 ag – hgDAF-12 agonism, primary luciferase screen; HEK293 GAL4-hgDAF12 UAS-luciferase reporter, agonist luminescence; normalized to butyrate control; activation, % at 6.8 µM; 370,000 tested, 1.8% active; AID 687014;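 active = activation above a cutoff set at the mean of all screened compounds plus 3 SD, cut at about 10% in these data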;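 also: 0% = DMSO wells and 100% = sodium butyrate wells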
DAX1 inh-1 – NR0B1 (DAX1) inhibition; HEK293 Gal4-DAX1 luciferase reporter, luminescence; inhibition, % at 6.75 µM; 340,000 tested, 0.99% active;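 active = inhibition above the mean over all tested compounds plus 3 SD, cut at about 4.2% in these data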;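 also: 0% = DAX1-transfected cells with DMSO and 100% = empty-vector control cells with DMSO; inhibition shows as a rise in luminescence from relieved DAX1 repression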
DAX1 inh-2 – inhibitors of DAX1 repression of SF-1 activated StAR promoter | HEK293T StAR-luciferase reporter, SF-1/DAX-1 repression relief | inhibition, % at 6.8 µM | 370,000 tested, 1.1% active | AID 652010;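 active = inhibition above the mean over all tested compounds plus 3 SD, cut at about 3.6% in these data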;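 also: 0% = DAX-1 cells with DMSO and 100% = cells lacking DAX-1 with DMSO; higher inhibition means more luminescence from relief of DAX-1 repression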
hcDAF-12 act – activates DAF-12 receptor from parasite H. contortus | HEK293 hcDAF-12 lit1-tk-luc reporter, luminescence; 0% DMSO, 100% Δ7-dafachronic acid | activation, % at 6.8 µM | 370,000 tested, 1.4% active | AID 652067;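 active = activation above the mean of all tested compounds plus 3 SD, cut at about 5.5% in these data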;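 also: 100% = response to 3 µM Δ7-dafachronic acid high control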
ssDAF-12 act – activates DAF-12 receptor from parasite S. stercoralis. HEK293 ssDAF-12/GRIP1 lit1-tk-luc reporter, luminescence; % of 3 µM dafachronic acid response. activation, % at 6.8 µM. 370,000 tested, 1% active;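 active = activation above the mean over all tested compounds plus 3 SD, cut at about 0.9% in these data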;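 also: 0% = DMSO-only wells and 100% = 3 µM delta7-dafachronic acid wells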
DAX1 conf – confirmation of human DAX1 (NR0B1) inhibitors; inhibition, % at 6.8 µM; shares compounds with DAX1 inh-2; AID 652134; HEK293T StAR-promoter luciferase reporter, SF-1/DAX-1 repression; 2,400 tested, 87% active;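 active = inhibition above the average of every tested compound plus 3 SD, cut at about 3.8% in these data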;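 also: 0% = DAX-1 cells with DMSO and 100% = no DAX-1 control cells with DMSO; active compounds raise luminescence by relieving repression of the StAR reporter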
Target sequence (P51843 whole entry, looked up): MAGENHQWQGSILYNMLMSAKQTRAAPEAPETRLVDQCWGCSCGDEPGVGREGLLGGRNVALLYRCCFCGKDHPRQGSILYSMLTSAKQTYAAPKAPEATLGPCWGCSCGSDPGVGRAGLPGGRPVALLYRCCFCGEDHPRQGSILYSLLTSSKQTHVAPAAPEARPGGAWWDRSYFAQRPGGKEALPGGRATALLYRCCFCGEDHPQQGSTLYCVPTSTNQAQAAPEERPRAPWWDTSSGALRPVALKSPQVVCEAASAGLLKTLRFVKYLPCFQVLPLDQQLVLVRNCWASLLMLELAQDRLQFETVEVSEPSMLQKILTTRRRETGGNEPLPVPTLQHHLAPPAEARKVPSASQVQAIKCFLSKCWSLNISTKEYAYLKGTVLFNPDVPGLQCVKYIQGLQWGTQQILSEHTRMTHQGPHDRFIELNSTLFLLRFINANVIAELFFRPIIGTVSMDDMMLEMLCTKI
SF1 mutant ctr – counter-screen for DAX1 inhibitors: nonselective inhibitors with SF-1 AF2 mutant; HEK293 StAR-luciferase, luminescence; 2,400 tested, 78% active; shares compounds with DAX1 inh-2; inhibition, % at 6.8 µM;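 active = inhibition above the mean of all tested compounds plus 3 SD, cut at about 3% in these data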;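 also: 0% = DAX-1 transfected cells with DMSO and 100% = cells without DAX-1 with DMSO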
Numbers without * were called inactive; / = no result given. In the library only some 4.1% were active in any assay of this set; here they are far more common.

SMILES	hgDAF-12 ag	DAX1 inh-1	DAX1 inh-2	hcDAF-12 act	ssDAF-12 act	DAX1 conf	SF1 mutant ctr
C/C(Cc1ccccc1)=N\NC(=O)c1ccccn1	12.3*	1.7	8.5*	3.4	0.0	2.9	1.2
CCOc1ccc(C=Nn2c(-c3ccc(F)cc3)n[nH]c2=S)cc1	2.5	/	0.2	-2.8	-0.5	/	/
COc1ccc(CN2C(=O)c3cccnc3C2=O)cc1S(=O)(=O)N1CC(C)CC(C)C1 (configuration not stated)	-0.9	0.5	-0.2	1.7	-1.0	/	/
Cc1ccnc(NS(=O)(=O)c2ccc(N3C(=O)Nc4ccccc4N3O)cc2)c1	0.4	0.4	0.8	1.2	-1.1	/	/
CCOC(=O)[C@@]12CCCC3=C1N(CCC3)C(=O)[C@H]2CC(=O)NCc1cccs1	-1.0	/	-1.0	0.1	-1.3	/	/
CC(=O)Nc1cccc(-c2cc3c(c4c2ccn4C)C2CCC3O2)c1 (configuration not stated)	-0.9	/	-0.6	2.3	-1.6	/	/
Cc1ccc(NC(=O)Nc2ccc3c(c2)CCC3)cc1	7.1	1.4	5.5*	1.6	-1.0	5.3*	4.6*
CCc1sc(C(=O)Nc2ccc(N3CCOCC3)cc2)cc1C	8.6	-0.7	0.3	-1.9	-1.2	/	/
Cc1ccc2c(c1)N(CCCC(=O)N(C)Cc1ccc(F)cc1)C(=O)CO2	0.2	/	-0.8	-2.7	-1.5	/	/
Cn1ccnc1SCC(=O)Nc1ccc(SC(F)F)cc1	5.0	0.9	6.2*	1.7	0.1	8.4*	5.3*
Cc1cc2[nH]c3c4ccccc4nc(C)c3c2cc1C	2.2	0.8	-0.6	3.8	0.0	/	/
Cc1ccc2nc(-c3ccc(Cl)cc3)c(CC3CCCCC3)n2c1	22.7*	/	6.2*	7.4*	0.7	5.3*	4.9*
CC(C)c1cc(C(=O)NCc2ccco2)no1	6.0	0.5	1.8	0.0	-0.7	/	/
COc1cccc(C(NC(C)=O)c2nc(-c3ccc(F)cc3OC)cs2)c1 (configuration not stated)	3.1	/	5.8*	-0.7	-1.4	6.6*	3.3*
Oc1ccc(/C=N/Nc2ccc(C(F)(F)F)cn2)c(O)c1	-4.4	-0.1	-1.5	-1.4	-0.9	/	/
O=C(NCC1CCCO1)c1cc2ccccc2cc1O (configuration not stated)	5.6	3.5	5.0*	2.2	0.2	6.1*	4.3*
Cc1nnc(NC(=O)c2ccc3ccccc3c2)s1	7.4	1.1	5.4*	1.7	-0.5	10.2*	5.4*
COc1ccc(NC(=S)NC(=O)c2ccccc2)cn1	13.2*	1.2	4.6*	1.5	-0.3	3.5	4.3*
O=C(N/N=C\c1ccoc1)c1ccco1	7.8	2.1	6.6*	3.5	-0.6	2.5	2.4
COc1ccc(-c2cc(NC=O)c3ncc(-c4ccc(OC)c(OC)c4)n3c2)c(OC)c1	-3.3	/	6.5*	-3.6	-1.2	12.5*	-7.6
O=C(NN=C1CCC(=NNC(=O)c2ccccn2)CC1)c1ccccn1	16.9*	0.2	5.7*	5.5	0.5	1.2	0.7
COc1ccccc1Cc1c(-c2ccc(C)cc2)nc2c(C)cc(Br)cn12	4.8	/	5.3*	2.8	0.7	-0.4	-0.4
CC(C)c1onc(C(=O)Nc2sc3c(c2C#N)CCC3)c1[N+](=O)[O-]	-2.4	1.6	0.2	0.7	-1.4	/	/
S=C(NCCc1ccc(Cl)cc1)NC1CCCCC1	4.9	3.7	5.0*	4.4	0.6	1.8	3.0*
Cc1cccc2sc(N3CCN(C(=O)C4COc5ccccc5O4)CC3)nc12 (configuration not stated)	0.3	-1.0	1.1	-0.8	-1.3	/	/
SMILES	hgDAF-12 ag	DAX1 inh-1	DAX1 inh-2	hcDAF-12 act	ssDAF-12 act	DAX1 conf	SF1 mutant ctr
CCOc1ccc(/C=C/C(=O)N2CCOCC2)cc1OC	-0.6	0.0	-0.1	-0.1	-1.0	/	/
CC(C)Oc1ccc(C(=O)Nc2nnc(SCC(=O)N3CCOCC3)s2)cc1	11.0*	-1.6	5.2*	4.8	0.1	8.7*	2.2
COc1cccc(CNc2cnc3ccccc3c2)c1O	8.9	-0.9	1.9	3.1	0.1	/	/
CCc1ccc2nc(NC(=O)CCCc3cccs3)sc2c1	3.4	0.6	1.0	0.6	-0.4	/	/
CCOC(=O)N1CCN(C(=O)C[C@H]2C[C@@]3(C(=O)OC)C(=C[C@H](C4CCCC4)O[C@@H]3C)N(Cc3ccc(Cl)cc3Cl)C2=O)CC1	1.1	/	-1.5	-0.2	-1.7	/	/
CCCn1nnc(NC(=O)c2sc3ccccc3c2Cl)n1	5.3	0.7	1.8	1.1	-1.1	/	/
CC(C)n1nnnc1C1(C)CSCC(=O)N1Cc1cccc(F)c1 (configuration not stated)	0.3	/	0.0	1.9	-0.6	/	/
Cc1ccc(NC(=O)c2ccc3c(c2)OCCO3)cc1	9.1	-1.6	1.8	4.8	-0.5	/	/
O=C(Nc1ccc2c(c1)OCCO2)c1ccc(Br)s1	12.5*	-1.5	5.9*	5.8*	1.5*	13.8*	5.6*
CCOC(=O)c1cnc2c(-c3ccccc3)cnn2c1N	12.0*	3.8	5.6*	3.5	0.4	16.7*	11.8*
CC(C)C(OC(=O)C1=Cc2ccccc2OC1)C(=O)NCC1CCCO1 (configuration not stated)	14.7*	0.9	5.0*	4.4	0.1	1.9	5.2*
CCOC(=O)Cn1cc(CN2CCS(=O)(=O)N(Cc3ccc(OC)cc3)C(C(=O)OC)C2)nn1 (configuration not stated)	-0.5	/	-0.1	-1.7	-0.9	/	/
CCCNC(=S)NC1CCCC1	1.7	-0.4	-0.1	2.2	-0.1	/	/
CCOC(=O)N1CCN(c2ncnc3c2cnn3-c2ccc(OC)cc2)CC1	1.6	-0.2	-0.9	-0.1	-1.7	/	/
CCC(c1nnnn1-c1ccc2c(c1)OCCO2)N1CCN(CC)CC1 (configuration not stated)	0.0	/	5.4*	-0.4	-0.6	2.6	2.1
NC(=O)c1ccccc1N/C=C/C(=O)c1ccc(F)cc1	10.8*	1.4	5.2*	3.5	0.1	9.7*	6.4*
Fc1ccc(-c2nc3ccc(Br)cn3c2Cc2cccc(Cl)c2)cc1	2.5	/	0.9	0.2	-0.9	/	/
COc1ccc(C(=O)c2c3ccc(OC)cc3[n+]([O-])n2CCCC(N)=O)cc1	-0.7	-0.2	-0.6	2.3	-0.1	/	/
Cc1ccc2sc(-c3ccc(NC(=O)/C=C\C(=O)O)cc3)nc2c1	12.0*	-1.8	5.3*	6.2*	0.5	9.9*	6.5*
